Data as given in the supplement of paper PMC6607015.
Structures can show the parent of a compound that is named as a salt.

Tests used:
Details in all cases: compound concentration in added solution (µM; 5 µl added to 20 µl cells): 10; 18 h
A431 [1] = experiment: LBPA endosome anti-LBPA integrated intensity (sum per cell), Z-score; higher = more LBPA staining
Summary of the method: (§1)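 After 18 h on 5 µl of 10 µM compound solution in duplicate 384-well imaging plates, HeLa MZ or A431 cells, seeded at 3,500 per well in 20 µl, were fixed with 4% PFA. They were then labelled with 6C4 anti-LBPA antibody, filipin, propidium iodide and CellTracker green, and four 20× fields were recorded per well. Integrated LBPA or filipin intensity per cell, whole-cell or within LBPA endosomes, came from MetaXpress segmentation and was normalised to Z-scores in AcuityXpress.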

HeLa MZ [2] = experiment: as above
Summary of the method: as §1

A431 [3] = experiment: whole-cell filipin (free cholesterol) integrated intensity, Z-score; higher = more cholesterol staining
Summary of the method: as §1

HeLa MZ [4] = experiment: as above
Summary of the method: as §1

A431 [5] = experiment: filipin (cholesterol) integrated intensity within LBPA endosomes, Z-score; higher = more cholesterol in LBPA endosomes
Summary of the method: as §1

HeLa MZ [6] = experiment: as above
Summary of the method: as §1

Structure (SMILES) | LBPA endosome anti-LBPA integrated intensity (z-score) (A431 [1]) | LBPA endosome anti-LBPA integrated intensity (z-score) (HeLa MZ [2]) | whole-cell filipin (z-score) (A431 [3]) | whole-cell filipin (z-score) (HeLa MZ [4]) | filipin (z-score) (A431 [5]) | filipin (z-score) (HeLa MZ [6])
NNC(=O)c1ccncc1 [Isoniazid] | -0.56 | -1.34 | -0.938 | -1.09 | -0.477 | -0.667
O=S(=O)(O)CCS [Mesna] | -0.366 | 0.0893 | -0.163 | 0.141 | -0.454 | -0.55
COc1ccc(C(Cl)=C(c2ccc(OC)cc2)c2ccc(OC)cc2)cc1 [Chlorotrianisene] | -0.163 | -0.13 | 0.392 | -0.127 | -0.183 | -0.174
CCOc1ccc(Cc2nccc3cc(OCC)c(OCC)cc23)cc1OCC [Ethaverine hydrochloride] | 0.203 | 2.53 | 0.476 | 0.57 | -0.238 | 0.366
Clc1ccc2nsnc2c1NC1=NCCN1 [Tizanidine HCl] | -0.331 | 0.552 | -0.333 | -0.51 | -0.548 | -0.219
CN1CCC(=C2c3ccccc3CC(=O)c3sccc32)CC1 [Ketotifen fumarate] | 0.0746 | 0.508 | 0.273 | -0.159 | 0.289 | 0.175
c1ccc(C2CN3CCSC3=N2)cc1 (stereo not drawn) [Tetramisole hydrochloride] | -0.644 | 0.538 | -0.603 | -0.217 | -0.702 | -0.156
CC(NCCc1ccc(O)cc1)C(O)c1ccc(O)cc1 (stereo not drawn) [Ritodrine hydrochloride] | -0.357 | 0.237 | -0.158 | -0.199 | -0.481 | -0.491
CCCc1cc(=O)[nH]c(=S)[nH]1 [Propylthiouracil] | -0.571 | -0.555 | -0.7 | -0.496 | -0.538 | -0.457
O=C(O)Cc1cc(I)c(Oc2ccc(O)c(I)c2)c(I)c1 [Tiratricol, 3,3',5-triiodothyroacetic acid] | -0.369 | 0.145 | -0.472 | -0.883 | -0.548 | -0.66
OC(CCN1CCCCC1)(c1ccccc1)c1ccccc1 [Pridinol methanesulfonate salt] | -0.0313 | 0.215 | -0.378 | -0.508 | -0.23 | -0.0603
CCN(CC)C(=O)Nc1ccc(OCC(O)CNC(C)(C)C)c(C(C)=O)c1 (stereo not drawn) [Celiprolol HCl] | 0.0633 | 0.456 | -0.229 | -0.152 | -0.388 | -0.405
CC1(C)O[C@@H]2C[C@H]3[C@@H]4CCC5=CC(=O)CC[C@]5(C)[C@@]4(F)[C@@H](O)C[C@]3(C)[C@]2(C(=O)CCl)O1 [Halcinonide] | -0.266 | -0.708 | -0.0733 | 0.0912 | -0.203 | -0.18
CCOC(=O)C1=C(C)NC(C)=C(C(=O)OC)C1c1cccc([N+](=O)[O-])c1 (stereo not drawn) [Nitrendipine] | -0.341 | 0.238 | -0.283 | 0.00443 | -0.327 | -0.297
O=C(O)CCC(=O)c1ccc(-c2ccccc2)cc1 [Fenbufen] | -0.493 | 0.243 | -0.496 | -0.311 | -0.512 | -0.583
O=C(O)CN(CCN(CC(=O)O)CC(=O)O)CCN(CC(=O)O)CC(=O)O [Pentetic acid] | -0.425 | -1.12 | -0.45 | -0.669 | -0.443 | -0.521
CO[C@@H]1[C@@H](OC(N)=O)[C@@H](O)[C@H](Oc2ccc3c(O)c(NC(=O)c4ccc(O)c(CC=C(C)C)c4)c(=O)oc3c2C)OC1(C)C [Novobiocin sodium salt] | -0.507 | -0.477 | -0.352 | -0.602 | -0.469 | -0.462
CC(=O)OCC(=O)[C@@]1(O)CC[C@H]2[C@@H]3CCC4=CC(=O)C=C[C@]4(C)[C@@]3(F)[C@@H](O)C[C@@]21C [Isoflupredone acetate] | -0.244 | -0.851 | -0.383 | -0.16 | -0.17 | -0.357
NC(=O)C(c1ccccc1)(c1ccccc1)[C@@H]1CCN(CCc2ccc3c(c2)CCO3)C1 [Darifenacin hydrobromide] | 3.46 | 1.76 | 3.28 | 1.47 | 2.87 | 3.06
CO[C@H]1/C=C/O[C@@]2(C)Oc3c(C)c(O)c4c(O)c(c5c(nc6cc(C)ccn65)c4c3C2=O)NC(=O)/C(C)=C\C=C\[C@H](C)[C@H](O)[C@@H](C)[C@@H](O)[C@@H](C)[C@H](OC(C)=O)[C@@H]1C [Rifaximin] | -0.465 | -0.154 | 0.151 | 0.344 | -0.307 | -0.143
COC(=O)C1=C(C)NC(C)=C(C(=O)OCC(C)C)C1c1ccccc1[N+](=O)[O-] (stereo not drawn) [Nisoldipine] | 0.222 | 1.99 | 0.622 | 0.224 | -0.263 | -0.481
CCCCCN(CCCCC)C(=O)C(CCC(=O)O)NC(=O)c1ccc(Cl)c(Cl)c1 (stereo not drawn) [Lorglumide sodium salt] | -0.556 | 0.0228 | -0.478 | -0.52 | -0.482 | -0.502

Structure (SMILES) | LBPA endosome anti-LBPA integrated intensity (z-score) (A431 [1]) | LBPA endosome anti-LBPA integrated intensity (z-score) (HeLa MZ [2]) | whole-cell filipin (z-score) (A431 [3]) | whole-cell filipin (z-score) (HeLa MZ [4]) | filipin (z-score) (A431 [5]) | filipin (z-score) (HeLa MZ [6])
C[C@@]1(O)CCOC(=O)C1 [Mevalonic-D, L acid lactone] | -0.324 | -0.057 | -0.441 | 0.0668 | -0.408 | -0.457
CC1(C)OC(=O)NC1=O [Dimethadione] | -0.345 | 0.802 | -0.303 | -0.0416 | -0.341 | -0.341
COc1cccc(N(C)C(=S)Oc2ccc3c(c2)CCCC3)n1 [Liranaftate] | 0.29 | -0.439 | -0.212 | 0.593 | -0.0958 | -0.421
COc1ccc(-c2cc(=S)ss2)cc1 [Anethole-trithione] | -0.536 | -0.179 | -0.0973 | 0.207 | -0.447 | -0.257
CC(C)(Oc1ccc(Cl)cc1)C(=O)O [Clofibric acid] | -0.512 | -0.676 | -0.43 | -0.52 | -0.514 | -0.568
COc1cc2nc(N3CCN(C(=O)C4COc5ccccc5O4)CC3)nc(N)c2cc1OC (stereo not drawn) [Doxazosin mesylate] | 3.8 | 3.08 | 2.89 | 1.62 | 2.83 | 2.39
O=C(O[C@@H]1C[C@@H]2C[C@H]3C[C@H](C1)N2CC3=O)c1c[nH]c2ccccc12 [Dolasetron mesilate] | -0.534 | -0.27 | -0.669 | 0.0841 | -0.498 | -0.224
OC[C@H]1O[C@@H](Oc2ccc(O)cc2)[C@H](O)[C@@H](O)[C@@H]1O [Arbutin] | -0.459 | 0.327 | -0.0729 | -0.0721 | -0.436 | -0.605
C#C[C@]1(O)CC[C@H]2[C@@H]3CCc4cc(O)ccc4[C@H]3CC[C@@]21C [Ethinylestradiol] | -0.522 | -1.4 | -0.139 | -0.678 | -0.442 | -0.49
CCS(=O)(=O)CCn1c([N+](=O)[O-])cnc1C [Tinidazole] | -0.319 | -0.148 | -0.195 | -0.143 | -0.394 | -0.524
CN1CCc2cccc3c2[C@H]1Cc1ccc(O)c(O)c1-3 [R(-) Apomorphine hydrochloride hemihydrate] | 2.19 | 0.867 | -0.55 | -1.57 | 0.31 | -0.107
Cc1scc2c1N(C(=O)CN1CCN(C)CC1)c1ccccc1NC2=O [Telenzepine dihydrochloride] | -0.645 | 0.0897 | -0.931 | -0.897 | -0.595 | -0.401
CN1CCN(CC(=O)N2c3ccccc3C(=O)Nc3cccnc32)CC1 [Pirenzepine dihydrochloride] | -0.619 | -0.294 | -1.05 | -0.725 | -0.555 | -0.529
CCCc1nn(C)c2c(=O)[nH]c(-c3cc(S(=O)(=O)N4CCN(C)CC4)ccc3OCC)nc12 [Sildenafil] | -0.41 | -0.61 | -0.134 | -0.0955 | -0.415 | -0.257
CCC(C)(CN(C)C)OC(=O)c1ccccc1 (stereo not drawn) [Amyleine hydrochloride] | -0.517 | 0.00392 | -0.884 | -0.337 | -0.528 | -0.471
COc1ccc(C(=O)c2ccccc2O)c(O)c1 [Dioxybenzone] | -0.417 | 0.711 | -0.27 | 0.232 | -0.379 | -0.234
CCCCCCC[N+](CC)(CC)CCCCc1ccc(Cl)cc1 [Clofilium tosylate] | -0.496 | -0.791 | -0.98 | -1.56 | -0.614 | -0.77
Cc1cc(CC(=O)O)n(C)c1C(=O)c1ccc(Cl)cc1 [Zomepirac sodium salt] | -0.359 | 0.635 | -0.277 | 0.00846 | -0.413 | -0.439
CN(C)[C@@H]1C(O)=C(C(N)=O)C(=O)[C@@]2(O)C(O)=C3C(=O)c4c(O)ccc(Cl)c4[C@@](C)(O)[C@H]3C[C@@H]12 [Chlortetracycline hydrochloride] | -0.612 | -0.752 | -1.07 | -1.11 | -0.66 | -0.819
C=C1c2cccc(O)c2C(=O)C2=C(O)[C@]3(O)C(=O)C(C(N)=O)=C(O)[C@@H](N(C)C)[C@@H]3[C@@H](O)[C@H]12 [Methacycline hydrochloride] | -0.461 | -0.934 | 0.119 | -0.217 | -0.402 | -0.642
CNCC(O)c1ccc(OC(=O)C(C)(C)C)c(OC(=O)C(C)(C)C)c1 (stereo not drawn) [Dipivefrin hydrochloride] | 0.303 | -0.643 | 1.75 | 0.0389 | 0.224 | 0.0222
